Activity calls are given as the source filed them. Unless noted, the rule behind the calls is not given here.
Legend:
[1] = A549 cell viability effects, profiling panel, calcein-AM fluorescence, 48 h, basal (AID 1162); conditions: higher = more signal; note: test concentration not given here
[2] = adipocyte viability effects, profiling panel, cell-based, 3T3-L1 adipocytes, calcein-AM fluorescence, 48 h, basal (AID 1163); conditions: 3T3-L1 adipocytes viability, higher = more signal; note: test concentration not given here
[3] = HepG2 cell viability effects, profiling panel, calcein-AM fluorescence, 48 h, basal (AID 1164); conditions: higher = more signal; note: test concentration not given here
[4] = MM1S cell viability effects, profiling panel, calcein-AM fluorescence, 48 h, basal (AID 1165); conditions: higher = more signal;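 note: viability of MM1S multiple myeloma cells under basal unstimulated conditions; test concentration not given here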
[5] = basal RPMI8226 viability, no added stimulus, profiling panel, cell-based, calcein-AM fluorescence, 48 h, PK04 Diversity Set (AID 1166); conditions: RPMI8226 myeloma viability, higher = more signal;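 note: cells grown under basal conditions without added stimulus; test concentration not given here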
[6] = basal HepG2 mitochondrial membrane potential changes, profiling panel, cell-based, JC-1 fluorescence, 24 h, 100 nL compound (AID 1167); conditions: higher = more signal; note: test concentration not given here
[7] = basal 3T3-L1 adipocyte mitochondrial potential changes, profiling panel, cell-based, JC-1 fluorescence, 3T3-L1 adipocytes, 24 h, 100 nL compound (AID 1168); conditions: JC-1 mitochondrial fluorescence, higher = more signal, called active from +8 up or from −8 down; note: test concentration not given here
[8] = basal RPMI8226 mitochondrial membrane potential changes, profiling panel, cell-based, JC-1 fluorescence, 24 h, 100 nL compound (AID 1169); conditions: RPMI8226 myeloma, JC-1 mitochondrial potential fluorescence, higher = more signal; note: test concentration not given here
[9] = basal MM1S mitochondrial membrane potential changes, profiling panel, cell-based, JC-1 fluorescence, 24 h, 100 nL compound (AID 1170); conditions: higher = more signal; note: test concentration not given here
[10] = A549 lung cancer cell viability effects, profiling panel, resazurin fluorescence, 24 h, PK04 Diversity Set (AID 1171); conditions: higher = more signal, called active from +8 up or from −8 down; note: test concentration not given here
[11] = HepG2 liver cancer cell viability effects, profiling panel, resazurin fluorescence, 24 h, PK04 Diversity Set (AID 1172); conditions: higher = more signal; note: test concentration not given here
[12] = basal S. cerevisiae growth modulation, no modifier, primary screen, OD600, strain BY4716, 24 h, basal condition (AID 1173); conditions: OD600, 24 h, higher = more signal, called active from +8 up or from −8 down
[13] = MM1S myeloma cell viability, profiling panel, resazurin fluorescence, basal, 24 h, PK04 Diversity Set (AID 1174); conditions: higher = more signal, called active from +8 up or from −8 down;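 note: MM1S multiple myeloma cell line; test concentration not given here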
[14] = target: Dihydroorotate dehydrogenase (quinone), mitochondrial (Plasmodium falciparum (isolate 3D7)) (UniProt Q08210); assay: PfDHODH enzyme inhibitors, primary screen, biochemical, C-terminal His tag, absorbance 600 nm (AID 1175); conditions: DCIP absorbance 600 nm, higher = more signal, called active from +8 up or from −8 down;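 note: recombinant parasite enzyme with a five histidine tag at its C terminus; test concentration not given here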
Sequence of Dihydroorotate dehydrogenase (quinone), mitochondrial (Plasmodium falciparum (isolate 3D7)) (Q08210 whole entry, looked up): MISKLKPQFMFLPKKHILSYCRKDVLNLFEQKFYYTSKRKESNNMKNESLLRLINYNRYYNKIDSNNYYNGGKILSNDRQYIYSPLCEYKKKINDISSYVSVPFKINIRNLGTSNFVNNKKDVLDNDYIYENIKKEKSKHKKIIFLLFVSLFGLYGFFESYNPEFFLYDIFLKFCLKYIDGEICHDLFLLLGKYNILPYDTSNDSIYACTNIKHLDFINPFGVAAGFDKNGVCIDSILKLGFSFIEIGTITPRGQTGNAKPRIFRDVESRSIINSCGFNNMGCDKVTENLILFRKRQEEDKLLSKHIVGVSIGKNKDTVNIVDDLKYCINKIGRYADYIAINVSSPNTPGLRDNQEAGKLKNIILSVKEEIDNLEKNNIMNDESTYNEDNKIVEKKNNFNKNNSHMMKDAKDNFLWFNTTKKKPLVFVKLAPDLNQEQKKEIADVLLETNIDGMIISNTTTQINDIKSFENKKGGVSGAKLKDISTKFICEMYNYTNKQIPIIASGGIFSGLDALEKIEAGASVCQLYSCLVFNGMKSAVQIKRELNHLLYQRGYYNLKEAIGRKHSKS

[15] = P. aeruginosa biofilm formation inhibitors, primary screen, strain PAO1, LB-PBS medium, absorbance 600 nm (AID 1176); note: test concentration not given here; conditions: P. aeruginosa PAO1 growth/biofilm, A600, 12 h; higher = more signal
[16] = S. cerevisiae RM11-1a growth modifiers, primary screen, strain RM11-1a, OD600, basal, 24 h (AID 1177); conditions: OD600, 24 h, higher = more signal, called active from +8 up or from −8 down;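 note: cultures grown under basal conditions with no added stressor; test concentration not given here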
[17] = E. coli acrAB mutant growth effects, primary screen, E. coli filamentation inducers, strain DRC39, OD650, 24 h (AID 1178); conditions: higher = more signal, called active from +8 up or from −8 down;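 note: growth measured as culture turbidity by optical density at 650 nm; test concentration not given here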
[18] = E. coli acrAB mutant growth effects, primary screen, E. coli filamentation inducers, strain DRC39, OD650, 48 h (AID 1179);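 note: screen aims at cell division blockers that make cells filament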; conditions: E. coli DRC39 delta-acrAB growth, higher = more signal, called active from +8 up or from −8 down
[19] = RPMI8226 myeloma cell viability, profiling panel, resazurin fluorescence, basal, 24 h, PK04 Diversity Set (AID 1180); conditions: higher = more signal;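 note: RPMI8826 multiple myeloma cell line at 5000 cells per well; test concentration not given here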
[20] = target: E3 ubiquitin-protein ligase XIAP (Homo sapiens) (UniProt P98170); assay: XIAP binders, primary screen, biophysical, small-molecule microarray, fluorescence 635 nm (AID 1181); conditions: small-molecule microarray binding, higher = more signal;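 note: score merges 667 nm emission and signal to noise over triplicate slides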
Sequence of E3 ubiquitin-protein ligase XIAP (Homo sapiens) (P98170 whole entry, looked up): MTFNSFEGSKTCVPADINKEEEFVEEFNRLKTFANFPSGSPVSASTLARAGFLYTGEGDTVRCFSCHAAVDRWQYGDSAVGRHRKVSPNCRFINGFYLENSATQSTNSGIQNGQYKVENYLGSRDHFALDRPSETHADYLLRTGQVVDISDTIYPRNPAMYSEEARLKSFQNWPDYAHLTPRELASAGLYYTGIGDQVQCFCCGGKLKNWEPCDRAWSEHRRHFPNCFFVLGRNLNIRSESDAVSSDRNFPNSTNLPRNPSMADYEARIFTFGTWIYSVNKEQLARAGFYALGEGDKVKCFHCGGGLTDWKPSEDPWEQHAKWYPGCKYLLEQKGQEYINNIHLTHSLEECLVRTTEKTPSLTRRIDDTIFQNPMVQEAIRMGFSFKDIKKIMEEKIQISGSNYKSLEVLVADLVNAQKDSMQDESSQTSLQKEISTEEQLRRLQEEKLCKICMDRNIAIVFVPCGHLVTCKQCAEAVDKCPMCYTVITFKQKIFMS

Row | Structure (SMILES) | z-score [1] | z-score [2] | z-score [3] | z-score [4] | z-score [5] | z-score [6] | z-score [7] | z-score [8] | z-score [9] | z-score [10] | z-score [11] | z-score [12] | z-score [13] | composite z-score [14] | z-score [15] | z-score [16] | z-score [17] | z-score [18] | z-score [19] | composite z-score [20]
1 | COC(=O)[C@@]1(Cc2ccc(OC)cc2)[C@H]2c3cc(C(=O)N4CCCC4)n(CCCNc4ncc(C(F)(F)F)cc4Cl)c3C[C@H]2CN1C(=O)c1ccccc1 | -1.54 | -1.03 | -0.841 | -1.9 | -4.57 | 0.261 | -1.31 (inactive) | -0.873 | -1.28 | -0.577 (inactive) | 0.808 | 1.01 (inactive) | -1.12 (inactive) | -0.199 (inactive) | -0.0982 (inactive) | 0.398 (inactive) | -0.0379 (inactive) | -0.816 (inactive) | -2.67 | 0.0986
2 | C=CC[C@@]1(C(=O)N2CCCCC2)N=C(c2ccc(OCCCO)cc2)O[C@@H]1c1ccccc1CN=[N+]=[N-] | -0.933 | 0.952 | 0.192 | -1.09 | -3.66 | 1.47 | -0.307 (inactive) | -1.01 | -0.18 | -1.5 (inactive) | 0.0157 | -0.924 (inactive) | -1.13 (inactive) | -0.0512 (inactive) | 0.205 (inactive) | 0.607 (inactive) | 0.673 (inactive) | -0.526 (inactive) | -1.97 | 0.0297
3 | O=C1O[C@H](c2ccccc2)[C@H](c2ccccc2)N2[C@H]1[C@@H](C(=O)NC[C@H](O)c1ccccc1)[C@]1(C(=O)Nc3ccc(C#CC4=CCCCC4)cc31)[C@H]2c1ccccc1OCCO | -2.45 | -0.406 | -3.88 | -3.28 | -4.23 | -2.22 | 1.26 (inactive) | -1.09 | -1.79 | -3.3 (inactive) | -2.02 | 1.89 (inactive) | -6.77 (inactive) | -0.894 (inactive) | 2.9 (inactive) | 1.96 (inactive) | -0.561 (inactive) | 0.105 (inactive) | -6.5 | -0.144
4 | COCC(=C=CC[C@H](O)c1cccc(OCCO)c1)C[C@H](O)c1cc(Cl)cc(Cl)c1O | 0.593 | -0.317 | 0.956 | -0.967 | -0.193 | 0.277 | 0.86 (inactive) | 0.262 | -0.931 | 0.627 (inactive) | 1.13 | -2.5 (inactive) | 0.685 (inactive) | -0.492 (inactive) | 0.625 (inactive) | 0.337 (inactive) | 0.679 (inactive) | 0.477 (inactive) | 0.159 | -0.0669
5 | C=CCC(OC(C)=O)[C@@H]1[C@@H](N(Cc2ccc(-c3cccc(C(F)(F)F)c3)o2)C(=O)c2cccc3ccccc23)c2cc(OCCCO)ccc2N1C(=O)Cc1ccc2ccccc2c1 (stereo not given in full) | -0.285 | 0.784 | -0.0575 | -0.564 | -2.04 | 1.1 | -0.62 (inactive) | -0.0209 | -0.0374 | -0.0845 (inactive) | -0.496 | -0.721 (inactive) | -0.291 (inactive) | 0.22 (inactive) | -0.935 (inactive) | -0.0974 (inactive) | 0.525 (inactive) | 0.235 (inactive) | -0.638 | -0.242
6 | C=CCOC(=O)[C@H]1[C@@H]2C(=O)O[C@@H](c3ccccc3)[C@@H](c3ccccc3)N2[C@@H](c2ccc(OCCOC(=O)[C@@H]3C[C@@H]4C(=O)N5CCC[C@H]5C(=O)N4[C@@H]3c3cccc(OCCO)c3)cc2)[C@]12C(=O)Nc1ccc(I)cc12 | -1.06 | 0.997 | -0.649 | -0.349 | 0.206 | -0.689 | 1.19 (inactive) | -0.643 | -0.959 | -0.476 (inactive) | -0.536 | 0.509 (inactive) | -0.424 (inactive) | -0.49 (inactive) | 3.85 (inactive) | 1.29 (inactive) | 0.021 (inactive) | -0.0471 (inactive) | -0.442 | -0.0203
7 | CO[C@H]1O[C@H](CO)[C@@H](OC(=O)Nc2ccc(Br)cc2)[C@@H]2OC(=O)[C@H](Cc3cccc(Br)c3)C/C=C/C[C@@H](Cc3cccc(Br)c3)C(=O)O[C@@H]12 | 0.193 | 0.461 | 0.31 | -1.37 | -0.228 | -0.741 | 1.78 (inactive) | -0.209 | -0.456 | -2.1 (inactive) | -1.34 | -1.89 (inactive) | -1.79 (inactive) | -2.81 (inactive) | 0.594 (inactive) | 0.459 (inactive) | 0.778 (inactive) | 0.69 (inactive) | -1.45 | -0.16
8 | C=C(C(=O)CC[C@H](OC(C)=O)c1ccccc1OCCO)C(C)C | -2.33 | -0.375 | -3.04 | -0.899 | -1.94 | -0.892 | 1.99 (inactive) | -0.621 | -1.19 | -2.7 (inactive) | -1.64 | -18.4 (active) | -1 (inactive) | -9.12 (active) | -0.493 (inactive) | -22.2 (active) | -0.587 (inactive) | -0.573 (inactive) | -1.62 | 0.42
9 | C=CCC(OC(C)=O)[C@@H]1[C@@H](N(Cc2cc3ccccc3o2)C(=O)Cc2ccc(OC)cc2)c2cc(OCCCO)ccc2N1C(=O)c1ccc2ccccc2c1 (stereo not given in full) | 0.0348 | 0.25 | 0.663 | 0.817 | -0.668 | 1.4 | -0.38 (inactive) | -0.0277 | 1.11 | -1.34 (inactive) | -1.5 | -0.256 (inactive) | -0.0928 (inactive) | 0.164 (inactive) | -0.227 (inactive) | -0.226 (inactive) | -0.629 (inactive) | -1.05 (inactive) | -0.516 | 0.0374

From PubChem BioAssay
